The structures appear in SMILES notation. Active and inactive are the calls of the source.
Note: test concentration not given here.

One assay in a line: JC-1 mitochondrial signal, unstimulated MM1S myeloma – cell-based, JC-1 fluorescence, 24 h, 100 nL compound, profiling panel (AID 1170). The following applies: MM1S mitochondrial potential, higher = more signal.
Regarding `O=C(O)[C@@]1(CCS(=O)(=O)c2ccccc2)COC(c2ccc(OCCCO)cc2)=N1`, the z-score is -0.436.

`COC(=O)[C@@]1(Cc2ccc(OC)cc2)[C@H]2c3cc(C(=O)N(C)C)n(CCN4CNCC4=O)c3C[C@H]2CN1C(=O)c1ccccc1` had a z-score of -1.28. The same measure, in the same setting: for `[N-]=[N+]=NCc1ccccc1[C@@H]1OC(c2ccc(OCCCO)cc2)=N[C@]1(Cc1ccccc1N=[N+]=[N-])C(=O)N1CCOCC1` the value was -1.42; for `CN(C)CCCCCCNC(=O)[C@@H]1C[C@@H]2C(=O)N[C@@H](CCCCN)C(=O)N2[C@@H]1c1cccc(OCCO)c1`, 0.135. Still for that read-out and setting: for `CN1C(=O)C2C=CC(C(O)C3=C[C@H]4C[C@@H](C3)C4(C)C)N(Nc3ccccc3)C2C1=O` (stereo not given in full) the value was -0.39; for `COC(=O)c1c(CC[C@@H](CO)NC(=O)N[C@H](Cn2cc(Cc3ccccc3)nn2)C(C)C)oc(C(C)=O)c1C(=O)OC`, 0.492. For the compound `CN(C)CCCNC(=O)[C@@]1(c2ccc([N+](=O)[O-])cc2)CC(=O)N(C2CCCCC2)[C@@H]1c1ccc(CO)cc1`, the z-score is -0.435. `C=CCN1C(=O)[C@@]2(O[C@@H](CCO)[C@H]([Si](C)(C)c3ccc(OC)cc3)[C@H]2C)c2cc(NC(=O)c3ccc(OC)cc3)ccc21`: the z-score is -1.97. With `COc1ccc([C@H]2C[C@H]3C(Br)=C[C@@H]2C(=O)[C@]32CO2)cc1`, the z-score was -0.914. Same read-out and setting: as for `COc1ccc(C(=O)Nc2ccc(CN3C(=O)[C@@]4(O[C@@H](CC(=O)N5CCC[C@H]5CO)[C@H]([Si](C)(C)c5ccc(OC)cc5)[C@H]4C)c4ccccc43)cc2)cc1`, the figure is -0.447. On the same count and under the same terms, as for `COCCOC(=O)N1C(=O)[C@@]2(c3cc(C#CC4=CCCCC4)ccc31)[C@H](C(=O)Nc1nc3ccccc3s1)[C@H]1C(=O)O[C@H](c3ccccc3)[C@H](c3ccccc3)N1[C@@H]2c1ccc(OCCO)cc1`, the figure is -1.12. The compound `C=CCOC(=O)[C@H]1[C@@H]2C(=O)O[C@@H](c3ccccc3)[C@@H](c3ccccc3)N2[C@@H](c2ccc(OCCOC(=O)[C@H]3C[C@H]4C(=O)N5CCC[C@H]5C(=O)N4[C@H]3c3ccc(O)cc3)cc2)[C@]12C(=O)Nc1ccccc12` had a z-score of -0.857. For the compound `C=C(CCCC)/C(=C/C[C@@H](OC(C)=O)c1ccccc1OCCO)c1cnc2ccccc2c1`, the z-score was 0.61.

`Cc1ccc(C(C)CC(O)C2C=CC3C(=O)N(c4ccccc4)C(=O)C3N2Nc2ccc([N+](=O)[O-])cc2)o1` (stereo not given) showed a z-score of -1.54.

The nature of a further assay: resazurin metabolic signal in A549 cells – cell-based, resazurin fluorescence, 24 h, PK04 Diversity Set, profiling panel (AID 1171). The following applies: A549 viability, higher = more signal, called active from +8 up or from −8 down. Background: Resazurin is reduced to fluorescent resorufin, in cell work by metabolically active cells.
Regarding `COC(=O)c1c(CC[C@@H](CO)NC(=O)N2CCC[C@H]2Cn2cc(-c3ccccn3)nn2)oc(C(C)=O)c1C(=O)OC`, the z-score was 0.133 (inactive).

`CCN(CC)c1ccc(N2CC=CC34O[C@@H]5/C=C\CCCOC(=O)C5[C@H]3C(=O)N(CCO)[C@@H]4C2=O)cc1` (stereo not given in full): the z-score is -1.8 (inactive). For `CCOC(=O)C1=CCC(c2ccccc2)N(S(=O)(=O)CC[Si](C)(C)C)C1` (stereo not given), the z-score is 0.866 (inactive). The same measure, in the same setting: for `NCCCCCNC(=O)[C@@H]1C[C@@H]2C(=O)NCC(=O)N2[C@@H]1c1ccc(O)cc1` the value was 0.508 (inactive); for `CC(C)(C)OC(=O)CC[C@]1(C(=O)O)N=C(c2ccc(OCCCO)cc2)O[C@H]1c1ccccc1N=[N+]=[N-]`, 0.0553 (inactive); for `O=C1C2C=CC(C(O)C(c3ccccc3)c3ccccc3)N(n3cnnc3)C2C(=O)N1Cc1ccccc1` (stereo not given), -0.387 (inactive). Still for that read-out and setting: for `COc1ccc([Si](C)(C)[C@H]2[C@H](CCn3cc([C@H](O)c4ccccc4)nn3)O[C@@]3(C(=O)N(Cc4cccc(N5CCOC5=O)c4)c4ccccc43)[C@@H]2C)cc1` the value was -1.06 (inactive); for `COCCOC(=O)N1C(=O)[C@@]2(c3cc(C#Cc4ccc(OC)cc4)ccc31)[C@H](C(N)=O)[C@H]1C(=O)O[C@H](c3ccccc3)[C@H](c3ccccc3)N1[C@@H]2c1ccccc1OCCO`, -1.85 (inactive); for `CC(CO)N1C(=O)[C@@H]2C3C(=O)OCCC/C=C\[C@H]3OC23C=CCN(c2ccc4ccccc4c2)C(=O)[C@@H]13` (stereo not given in full), 0.315 (inactive). The same measure, in the same setting: for `O=C1NC(=O)C2C1C=CC(C(O)C(c1ccccc1)c1ccccc1)N2Nc1ccc(Cl)cc1Cl` (stereo not given) the value was -1.18 (inactive); for `CC(=O)n1cc(C(O)C2C=CC3C(=O)N(C)C(=O)C3N2Nc2ccccc2)c2ccccc21` (stereo not given), -0.162 (inactive); for `CC(C)C[C@@H]1NC(=O)[C@H]2C[C@@H](C(=O)NCCCCCCN(C)C)[C@@H](c3ccc(O)cc3)N2C1=O`, -0.743 (inactive). Take `CCN(CC)c1ccc(N2CC=CC34O[C@@H]5/C=C\CCC(C)OC(=O)C5[C@H]3C(=O)N(C(CO)C(C)C)[C@@H]4C2=O)cc1` (stereo not given in full): the z-score is 0.406 (inactive).

In the case of `C=CCNC(=O)[C@H]1[C@@H]2C(=O)O[C@@H](c3ccccc3)[C@@H](c3ccccc3)N2[C@@H](c2ccccc2OCCO)[C@]12C(=O)Nc1ccc(C#CC3=CCCCC3)cc12`, the z-score is -1.27 (inactive). Still for that read-out and setting: as for `CCOC(=O)[C@H]1C/C=C/C[C@H](C(=O)OCC)C(=O)O[C@H]2[C@@H](OC)O[C@H](CO)[C@@H](OC(=O)Nc3cccc(F)c3)[C@@H]2OC1=O`, the figure is -5.95 (inactive); as for `CCCC[C@H]1OB(O)C[C@H]2C1=C(COc1ccccc1)C[C@H]1C(=O)N(C)C(=O)[C@H]12`, -0.166 (inactive).

On to `OC([C@@H]1CC(c2ccccc2)=NO1)[C@H]1CC(c2ccccc2)=NO1` (stereo not given in full), for which the z-score was 1.04 (inactive). The same measure, in the same setting: for `CN(C)C(=O)[C@]1(Cc2ccccc2N=[N+]=[N-])N=C(c2ccc(OCCCO)cc2)O[C@@H]1c1ccccc1` the value was -0.32 (inactive). Same read-out and setting: for `CCCCCN1CC=CC23O[C@@H]4/C=C\CCCOC(=O)C4[C@H]2C(=O)N(CCCO)[C@@H]3C1=O` (stereo not given in full) the value was 0.937 (inactive); for `CC(C)[C@@H](CO)NC(=O)[C@H]1[C@@H](c2ccccc2)N(c2ccccc2)O[C@@H]1C`, 0.959 (inactive).

Take `C=CC[C@@]1(C(=O)N(C)C)N=C(c2ccc(OCCCO)cc2)O[C@@H]1c1ccccc1N=[N+]=[N-]`: the z-score is -1.48 (inactive). For the compound `C=C(C)C1C(=C)CN([C@H](CO)c2ccccc2)C1=O` (stereo not given in full), the z-score was 1.02 (inactive). Still for that read-out and setting: as for `O=C(O)[C@@]1(CCS(=O)(=O)c2ccccc2)COC(c2ccc(OCCCO)cc2)=N1`, the figure is 0.221 (inactive); as for `COC(=O)[C@@]1(Cc2ccc(OC)cc2)[C@H]2c3cc(C(=O)N(C)C)n(CCN4CNCC4=O)c3C[C@H]2CN1C(=O)c1ccccc1`, 0.367 (inactive). As to `[N-]=[N+]=NCc1ccccc1[C@@H]1OC(c2ccc(OCCCO)cc2)=N[C@]1(Cc1ccccc1N=[N+]=[N-])C(=O)N1CCOCC1`, the z-score is -0.867 (inactive). Same read-out and setting: for `CN(C)CCCCCCNC(=O)[C@@H]1C[C@@H]2C(=O)N[C@@H](CCCCN)C(=O)N2[C@@H]1c1cccc(OCCO)c1` the value was 0.159 (inactive). The same measure, in the same setting: as for `CN1C(=O)C2C=CC(C(O)C3=C[C@H]4C[C@@H](C3)C4(C)C)N(Nc3ccccc3)C2C1=O` (stereo not given in full), the figure is 0.0383 (inactive); as for `COC(=O)c1c(CC[C@@H](CO)NC(=O)N[C@H](Cn2cc(Cc3ccccc3)nn2)C(C)C)oc(C(C)=O)c1C(=O)OC`, -0.896 (inactive); as for `CN(C)CCCNC(=O)[C@@]1(c2ccc([N+](=O)[O-])cc2)CC(=O)N(C2CCCCC2)[C@@H]1c1ccc(CO)cc1`, 0.497 (inactive). Still for that read-out and setting: for `C=CCN1C(=O)[C@@]2(O[C@@H](CCO)[C@H]([Si](C)(C)c3ccc(OC)cc3)[C@H]2C)c2cc(NC(=O)c3ccc(OC)cc3)ccc21` the value was -2.27 (inactive). In the case of `COc1ccc([C@H]2C[C@H]3C(Br)=C[C@@H]2C(=O)[C@]32CO2)cc1`, the z-score was 0.217 (inactive). As for `COc1ccc(C(=O)Nc2ccc(CN3C(=O)[C@@]4(O[C@@H](CC(=O)N5CCC[C@H]5CO)[C@H]([Si](C)(C)c5ccc(OC)cc5)[C@H]4C)c4ccccc43)cc2)cc1`, the z-score is 0.336 (inactive). On the same count and under the same terms, as for `COCCOC(=O)N1C(=O)[C@@]2(c3cc(C#CC4=CCCCC4)ccc31)[C@H](C(=O)Nc1nc3ccccc3s1)[C@H]1C(=O)O[C@H](c3ccccc3)[C@H](c3ccccc3)N1[C@@H]2c1ccc(OCCO)cc1`, the figure is -0.309 (inactive); as for `C=CCOC(=O)[C@H]1[C@@H]2C(=O)O[C@@H](c3ccccc3)[C@@H](c3ccccc3)N2[C@@H](c2ccc(OCCOC(=O)[C@H]3C[C@H]4C(=O)N5CCC[C@H]5C(=O)N4[C@H]3c3ccc(O)cc3)cc2)[C@]12C(=O)Nc1ccccc12`, 0.315 (inactive); as for `C=C(CCCC)/C(=C/C[C@@H](OC(C)=O)c1ccccc1OCCO)c1cnc2ccccc2c1`, -1.21 (inactive). The same measure, in the same setting: for `Cc1ccc(C(C)CC(O)C2C=CC3C(=O)N(c4ccccc4)C(=O)C3N2Nc2ccc([N+](=O)[O-])cc2)o1` (stereo not given) the value was 0.35 (inactive).

For the origin of these results see PubChem BioAssay.
